From the supplement of paper PMC5919970 come the findings set out here.

Molecules are shown by their SMILES. Where a name gives a salt, the structure may show the parent alone. Whole data set: some 2,000 compounds, median “fractional viability relative to vehicle” near 0.91, cut for the lowest 2% near 0.045. This is one part of a sample in which the lowest values are shown more often than they occur.

The test system of this assay is TYKNU. Nature of the assay: fractional viability relative to vehicle; TYKNU is a high-grade serous ovarian cancer line; higher = less growth inhibition. The settings on record: 72 h. The method, boiled down:
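TYKNU control cells or lentiCRISPRv2 knockout derivatives were seeded at 500 cells per well into drug-stamped 384-well plates holding a ~2100-compound library at 2 or 10 μM, in duplicate. Cells were grown at 37 °C in 5% CO2 in RPMI 1640 with 10% FBS, and drug treatment lasted 72 h. Viability was read by Cell Titer Glo luminescence. Duplicate treatment wells were averaged and normalised to duplicate control wells from the same plate position.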

Where [1] appears, read: 2uM, genotype: DNM1L knockout (sgDNM1L #1).
The mark [2] stands for this setting: 2uM, genotype: sgCTRLA1 (non-targeting control).
Where [3] appears, read: 10uM, genotype: DNM1L knockout (sgDNM1L #1).
Where [4] appears, read: 10uM, genotype: sgCTRLA1 (non-targeting control).

Turning to `CC(=O)Nc1ccccc1` [Acetanilide], the fractional viability runs as follows: under setting [1], 0.896; under setting [2], 1.08; under setting [3], 0.878; under setting [4], 1.14.
In the case of `CC(C)(C)C(=O)Nc1ccc2c(c1)C(=O)C(=O)c1ccccc1-2`, the fractional viability turned out to be 0.175 under setting [1], 0.0968 under setting [2], 0.0236 under setting [3] and 0.0127 under setting [4].
For `CCCc1nc(C(C)(C)O)c(C(=O)OCc2oc(=O)oc2C)n1Cc1ccc(-c2ccccc2-c2nnn[nH]2)cc1` [Olmesartan Medoxomil] the same measures were 0.907, 0.929, 1.1 and 1.02.
With `CC(C)(C)C#Cc1cc(N(C(=O)[C@H]2CC[C@H](C)CC2)[C@H]2CC[C@H](O)CC2)c(C(=O)O)s1` [VX-222 (VCH-222, Lomibuvir)], the fractional viability under setting [1] turned out to be 0.983, the fractional viability under setting [2] came to 1.03, the fractional viability under setting [3] was found to be 0.818 and the fractional viability under setting [4] stood at 0.95.
Consider `NC(=O)c1cnc(N[C@@H]2CCCC[C@@H]2N)nc1Nc1cccc(-n2nccn2)c1`, for which the fractional viability was determined as 0.751 under setting [1], 0.853 under setting [2], 0.185 under setting [3] and 0.142 under setting [4].
Regarding `Fc1ccc(CNc2ncnc3ccc(F)cc23)cc1` [Spautin-1], the fractional viability stood at 0.675 under setting [1], 0.763 under setting [2], 0.67 under setting [3] and 0.447 under setting [4].
Consider `NNC(=O)c1ccncc1` [Isoniazid], for which the fractional viability is 0.893 under setting [1], 1.14 under setting [2], 0.875 under setting [3] and 1.06 under setting [4].
On the same counts, the results for `O=C(NNc1ccccc1)c1ccncc1` are 0.723, 0.931, 0.801 and 0.659.
For `O=C(/C=C/c1ccc2ccccc2n1)c1ccncc1` the same measures were 0.0494, 0.0683, 0.0258 and 0.0162.
On the same counts, the results for `Cc1ccc(NC(=O)Nc2cc(C(F)(F)F)ccc2F)cc1Nc1ccc2c(c1)NC(=O)/C2=C\c1ccc[nH]1` are 0.873, 0.905, 0.918 and 0.825.
As to `CCOC(=O)c1c(CSc2ccccc2)n(C)c2cc(Br)c(O)c(CN(C)C)c12` [Arbidol HCl], the fractional viability is, setting by setting: under setting [1], 0.913; under setting [2], 1.07; under setting [3], 0.611; under setting [4], 0.645.
On the same counts, the results for `CCOC(=O)[C@H](CCc1ccccc1)N[C@@H](C)C(=O)N1C(=O)N(C)C[C@H]1C(=O)O` [Imidapril HCl] are 0.976, 1.1, 0.958 and 1.17.
For `CC(C)C[C@H](NC(=O)CNC(=O)c1cc(Cl)ccc1Cl)B1OC(=O)C(CC(=O)O)(CC(=O)O)O1` the same measures were 0.13, 0.0935, 0.0814 and 0.0756.
For `CC(=O)[C@]1(O)Cc2c(O)c3c(c(O)c2[C@@H](O[C@H]2C[C@H](N)[C@H](O)[C@H](C)O2)C1)C(=O)c1ccccc1C3=O` [Idarubicin HCl] the same measures were 0.362, 0.165, 0.042 and 0.021.
Take `COc1cccc2c1C(=O)c1c(O)c3c(c(O)c1C2=O)C[C@@](O)(C(=O)CO)C[C@@H]3O[C@H]1C[C@H](N)[C@H](O)[C@H](C)O1` [Doxorubicin (Adriamycin)]: the fractional viability is 0.377 under setting [1], 0.212 under setting [2], 0.437 under setting [3] and 0.323 under setting [4].
On the same counts, the results for `COc1cccc2c1C(=O)c1c(O)c3c(c(O)c1C2=O)C[C@@](O)(C(C)=O)C[C@@H]3O[C@H]1C[C@H](N)[C@H](O)[C@H](C)O1` [Daunorubicin HCl] are 0.392, 0.254, 0.0554 and 0.0241.
For `Nc1cccc(S(=O)(=O)N2CCCN(S(=O)(=O)c3ccc4c(c3)OCCO4)CC2)c1` the same measures were 0.767, 0.995, 0.742 and 0.647.
On the same counts, the results for `NCCCCCNCC12CC3CC(CC(C3)C1)C2` [IEM 1754 dihydrobroMide] are 0.967, 0.972, 0.91 and 0.898.
`CC(=O)Oc1cc2c(s1)CCN(C(C(=O)C1CC1)c1ccccc1F)C2` (stereo unspecified) [Prasugrel]: the fractional viability was found to be 1.14 under setting [1], 1.21 under setting [2], 0.897 under setting [3] and 1.08 under setting [4].
On the same counts, the results for `C[C@@H]1COCCN1c1cc(C2([S@](C)(=N)=O)CC2)nc(-c2cc[nH]c3nccc2-3)n1` are 0.189, 0.127, 0.136 and 0.0834.
`CCCCCCCCCCCCCCCCn1cc[n+](Cc2ccccc2)c1C` returned a fractional viability under setting [1] of 0.134, a fractional viability under setting [2] of 0.104, a fractional viability under setting [3] of 0.0139 and a fractional viability under setting [4] of 0.00629.
For `Cc1nn(C)c(COc2ccc(N3CCN(S(=O)(=O)N(C)C)CC3)cc2)c1-c1cccc2c(CCCOc3cccc4ccccc34)c(C(=O)O)n(CCN3CCOCC3)c12`, the fractional viability runs as follows: under setting [1], 0.762; under setting [2], 0.94; under setting [3], 0.644; under setting [4], 0.518.
For `C[C@@H](Oc1cc(-c2cnn(C3CCNCC3)c2)cnc1N)c1c(Cl)ccc(F)c1Cl` the same measures were 0.669, 0.73, 0.128 and 0.126.
For `CC[C@H]1[C@@H](O)[C@@H]2[C@H](CC[C@]3(C)[C@@H]([C@H](C)CCC(=O)O)CC[C@@H]23)[C@@]2(C)CC[C@@H](O)C[C@@H]12` [Obeticholic Acid], the fractional viability under setting [1] is 0.846, the fractional viability under setting [2] came out at 0.891, the fractional viability under setting [3] was 0.952 and the fractional viability under setting [4] was 0.807.
On the same counts, the results for `CC(C)(C)C(=O)C(Oc1ccc(Cl)cc1)n1ccnc1` (stereo unspecified) [Climbazole] are 0.805, 1.06, 0.641 and 0.924.
For `CC(C)(C)c1cc(C(=O)C(C#N)=NNc2cccc(Cl)c2)no1` the same measures were 0.783, 0.936, 0.57 and 0.583.
On the same counts, the results for `CCCC(=O)Nc1cccc(NC(=O)c2ccccc2Br)c1` are 1.11, 1.19, 0.939 and 1.21.
As to `COc1cc2c(cc1OC)CN(CCc1ccc(NC(=O)c3cc(OC)c(OC)cc3NC(=O)c3cnc4ccccc4c3)cc1)CC2` [Tariquidar], the fractional viability amounted to 0.769 under setting [1], 1.05 under setting [2], 0.158 under setting [3] and 0.555 under setting [4].
For `CCc1ccc(OCc2ccccc2C(=O)Nc2ccc3nc(C)cc(N)c3c2)cc1` the same measures were 0.117, 0.166, 0.0139 and 0.00672.
